TEAD-YAP block = TEAD-YAP interaction inhibition | HEK-TIYL cells, TEAD-Gal4/YAP UAS-luciferase luminescence | inhibition, % at 9.12 µM | 1.4% of 640,000 active | AID 1259422; in the data active means inhibition above about 32%
FBW7 act = activators of human E3 ligase FBW7 | Q969H0 | AlphaScreen FBW7–phospho-cyclin E peptide binding, activator screen | normalized activity (activation), % at 26.1 µM | 0.13% of 650,000 active | AID 1259310; in the data active means normalized activity above about 1.9%;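 further: purified mutant Fbw7 with reduced substrate affinity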
GPR151 activ = activators of human GPR151; 1% of 650,000 active; PathHunter beta-arrestin GPR151 cells, luminescence; activation, % at 11.2 µM; Q8TDV0; in the data active means activation above about 4.9%
Target sequence (Q8TDV0 whole entry, looked up): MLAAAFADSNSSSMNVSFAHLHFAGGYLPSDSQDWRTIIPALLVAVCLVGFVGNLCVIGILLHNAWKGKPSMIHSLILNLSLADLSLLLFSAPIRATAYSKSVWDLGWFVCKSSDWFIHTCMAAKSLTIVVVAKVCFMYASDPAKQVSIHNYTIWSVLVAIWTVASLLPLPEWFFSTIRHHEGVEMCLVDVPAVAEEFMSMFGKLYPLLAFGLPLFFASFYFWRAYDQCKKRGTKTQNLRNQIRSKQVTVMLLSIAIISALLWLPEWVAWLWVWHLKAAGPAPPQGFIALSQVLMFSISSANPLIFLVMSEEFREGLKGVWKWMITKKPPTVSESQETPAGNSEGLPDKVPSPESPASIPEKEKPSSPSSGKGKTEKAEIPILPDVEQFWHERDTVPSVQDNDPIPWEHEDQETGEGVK
MITF primary = human MITF inhibition, primary screen; AlphaScreen MITF homodimerization, bead proximity signal; 0.91% of 650,000 active; inhibition, % at 2.6 µM; O75030; in the data active means inhibition above about 50%
Each line names hits and unclear results; the compound was inactive in the other large screens. A selection: hits, their analogues and other compounds. The true share with any hit is near 3.5%.

O=C1CCCN1CCCNc1nc(Nc2ccncn2)nc2c1ncn2-c1ccccc1	TEAD-YAP block 38
CN(C)c1ccc(Nc2nc(N)c3ccccc3n2)cc1	TEAD-YAP block 91
COC(=O)/C=C\C(=O)Nc1ccc(Br)c(C)c1	TEAD-YAP block 47
COc1cccc(-c2nc(-c3ccccc3)no2)c1	none
Cc1ccc(Oc2ccc(-c3cnc4ccccc4n3)cc2[N+](=O)[O-])cc1C	FBW7 act 1.9
CC(C)N(C(=O)N1CCC(Cn2nc(-c3ccc(F)cc3)ccc2=O)CC1)C(C)C	none
O=C(c1ccc2cncc(-c3ccccc3)c2n1)N1CCC(O)CC1	TEAD-YAP block 51
COc1ccc(CC(=O)Nc2cc(C)on2)cc1	none
COc1ccc(C2Nc3ccc(C(=O)c4ccccc4)cc3NC3=C2C(=O)CC(C)(C)C3)cc1OC (configuration not stated)	none
CCOC(=O)c1[nH]c2c(c1C)C(=O)CC(c1ccc(OCC)c(OC)c1)C2 (configuration not stated)	none
Cc1ccc(-n2nnnc2CNC(=O)NCc2cccc3ccccc23)cc1	none
COc1ccc(C(=O)c2sc3nc(C)ccc3c2N)cc1OC	TEAD-YAP block 33
COc1ccc(N(C(=O)c2cnccn2)C(C(=O)NCc2ccccc2)c2ccco2)cc1 (configuration not stated)	none
O=C(CN1CCN(Cc2nc(-c3ccccc3)cs2)CC1)NCc1ccco1	none
Cc1noc(C)c1-c1nccc(NCc2nc3ccccc3[nH]2)n1	none
N#Cc1c(Cl)nc(Nc2cccc(F)c2)c(Cl)c1Cl	none
O=C(NCc1cccs1)c1ccc(OCc2ccc3ccccc3n2)cc1	none
COc1ccc2cc3c(N)nn(C(=O)c4cccc([N+](=O)[O-])c4)c3nc2c1	none
Cn1c(C2COc3ccccc3O2)nc2ccc(-c3ncnc4[nH]ccc34)cc21 (configuration not stated)	FBW7 act 2.8
COc1ccc(C2CC(C(F)(F)F)n3nc(C(=O)N4CCCCC4)cc3N2)cc1OC (configuration not stated)	TEAD-YAP block 38.0
Cc1ccccc1Cn1cnc2sc3c(c2c1=O)CCCC3	TEAD-YAP block 51
Cn1c(-c2ccccc2)c(/C=C(\C#N)c2nn(CCO)c(N)c2C#N)c2ccccc21	TEAD-YAP block 50
CCCCNC(=O)c1cc(COc2cccc3cnccc23)on1	none
COc1cccc(C(=O)N2CCN(Cc3ccccc3OC)CC2)c1	none
CC(C)CNC(=O)c1ccccc1NC(=O)c1ccc(F)cc1	none
O=C1c2cccc3cccc(c23)C(=O)N1CC(=O)N1CCc2ccccc21	none
Cc1cc2cc(CCNS(=O)(=O)c3ccc([N+](=O)[O-])cc3)c(=O)[nH]c2cc1C	TEAD-YAP block 45
O=C1NC(=S)N/C1=C\c1ccc(I)o1	none
Cc1ccc(C(=O)Nc2cccc(O)c2)cc1	TEAD-YAP block 82
COCCNC(=O)c1ccc2c(c1)nc(C)n2-c1ccc(OCc2ccccc2)cc1	none
COc1ccc(C(=O)Nc2ncc(Cc3ccc(F)cc3)s2)cc1OC	TEAD-YAP block 55
COCCNC(=O)/C(C#N)=C/c1c(Oc2ccc(F)cc2)nc2c(C)cccn2c1=O	none
CCC(C)NC(=O)CN1C(=O)/C(=C\c2cccc(Cl)c2)Oc2ccccc21 (configuration not stated)	none
CCN(CC)C(=O)C1CCCN(c2ccc(-n3cc(CC(=O)Nc4ccccc4)c4ccccc43)nn2)C1 (configuration not stated)	none
CCN(CC)c1ccc2cc(-c3nc(C)cs3)c(=O)oc2c1	TEAD-YAP block 94, FBW7 act 3.4
CCC(C)N(C(=O)CCl)C1CCS(=O)(=O)C1 (configuration not stated)	TEAD-YAP block 56
CCCN(CCC)C(=O)CSc1nc2n[nH]c(C)c2c(=N)n1-c1cccc(C)c1	none
CCCN(CCC)C(=O)C(CC)Sc1nc2n[nH]c(C)c2c(=N)n1-c1cccc(OC)c1 (configuration not stated)	TEAD-YAP block 50
O=C(NC1CCCCCC1)c1ccc(Cl)cc1Cl	TEAD-YAP block 33
Cc1ccccc1-n1c(=O)c2ccccc2n(Cc2cc(=O)n3ccccc3n2)c1=O	none
CC(=O)c1ccc(OCC[N+](C)(C)Cc2ccccc2)cc1	none
CCOC(=O)NC(c1ccccc1)C(C(=O)OCC)C(=O)OCC (configuration not stated)	FBW7 act 2.3
COc1ccc(CC(=O)n2nc(N)c3cc4ccc(OC)cc4nc32)cc1	TEAD-YAP block 41
Cc1ccc(NC(=O)/C(=C/c2ccc(N(C)C)cc2)NC(=O)c2ccccc2F)cc1Cl	none
CC(=O)Nc1ccc(Nc2nc(-c3ccc(C(=O)N4CCN(C)CC4)cc3)nc3c2ncn3-c2ccsc2)cc1	TEAD-YAP block 36
Cc1cccc(Cc2cnc(NC(=O)COc3ccccc3C)s2)c1	TEAD-YAP block 54
COc1cc([N+](=O)[O-])ccc1NC(=O)CN1C(=O)NC2(CCc3ccccc32)C1=O (configuration not stated)	none
Cc1ncn(-c2ccc(Nc3ncc4cccc(-c5cnn(C(C)C)c5)c4n3)cc2)n1	TEAD-YAP block 52
CC(C)c1ccc2nc(SCC(=O)N3CCOCC3)c(C#N)cc2c1	TEAD-YAP block 36

Source: PubChem BioAssay
